Compound activity as filed in PubChem BioAssay.
KB-V1 cytotox = KB-V1 MDR subline cytotoxicity. KB-V1 MDR cells viability, CellTiter-Glo, 72 h. Potency, µM (series often up to 46.1 µM), most hits filed as cytotoxic. hit rate 3.4% among 400,000. AID 1347076; also: nearly all actives have a fitted effect of over 60% in size
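qHTS viability screen in drug-selected KB-V1 MDR cells: 72 h compound treatment at 37 degrees C, ATP luminescence end point.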
MCF10A rereplic = induces DNA re-replication in MCF 10a normal breast cells; MCF 10A DNA re-replication, Hoechst nuclear intensity, 48 h; Potency, µM (series often up to 46.1 µM), actives largely listed as activators; hit rate 2.9% among 350,000; AID 624296; also: nearly all actives have a fitted effect of over 50% in size
SW480 rereplic = DNA re-replication induction in SW480 cells; SW480 DNA re-replication, Hoechst DNA content imaging, 48 h; Potency, µM (top dose mostly 46.1 µM), actives largely listed as activators; hit rate 1.8% among 340,000; AID 624297; also: nearly all actives have a fitted effect of over 55% in size
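Readout is total intensity of Hoechst-stained nuclei, excited at 405 nm and collected at 500-530 nm. Compound treatment lasted 48 hr at 37 C in 5% CO2 before staining.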
ELG1 repair inh = ELG1-dependent DNA repair inhibition. HEK293T ELG1-luciferase reporter, luminescence, 16 h; DNA damage induced by 5-fluorouridine. Potency, µM (highest dose often 46.1 µM), actives largely listed as inhibitors. hit rate 2.3% among 330,000. AID 504467; also: nearly all actives have a fitted effect of over 55% in size
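Step one: seed 2,000 cells per well. Step two: pin-transfer compound or DMSO alongside 5-fluorouridine. Step three: incubate 16 hr, 37 °C, 5% CO2. Step four: add ONE-Glo, wait 30 min, read luminescence.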
KB-3-1 tox = kills parental KB-3-1 adenocarcinoma cells; Potency, µM (top dose mostly 46.1 µM), most hits filed as cytotoxic; KB-3-1 viability, CellTiter-Glo ATP luminescence, 72 h; AID 1347075; hit rate 1.4% among 400,000; also: nearly all actives have a fitted effect of over 60% in size
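Cells are dispensed, compounds pinned in, plates held at 37 °C for 72 h, then CellTiter-Glo is added and luminescence read after 10 minutes. Cell line: parental KB-3-1 in phenol-red-free DMEM, 10% FBS.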
Hits are given with their value; i = inactive; ? = inconclusive; nt = not tested or not shown; ! = not active in a repeat. Most compounds without a hit are left out; they make up all but 8.1% or so of the library. Calls follow the shape of the dose curve; as a rule, active = well fitted curve in the direction sought with a large enough effect; inconclusive = small, poorly fitted or top-dose-only effect, or another doubt; inactive = no such curve, though single readings can be large; an effect the other way counts as inactive or inconclusive.

SMILES	KB-V1 cytotox	MCF10A rereplic	SW480 rereplic	ELG1 repair inh	KB-3-1 tox
COc1cc(NC(=O)c2cc(-c3ccc(C)cc3)on2)cc(OC)c1OC	i	i	i	i	i
CCOC(=O)c1c(C)n(C)c2ccc(OCC(O)Cn3c(C)nc4ccccc43)cc12 (configuration not stated)	13µM	?	i	11.6µM	i
Nc1nc(-c2ccccn2)nc(N)c1Cc1ccc(Cl)cc1Cl	?	?	10.3µM	i	?
CCOC(=O)CSC1=NC(=O)CS1	i	21µM	?	i	i
COc1ccc(Cn2c(=O)n(Cc3ccco3)c(=N)c3c4c(sc32)COC(C)(C)C4)cc1	i	i	i	7.31µM	?
Cc1cc(C)c2nc(NC(=O)c3ccc4c(=O)n5c(nc4c3)CCCCC5)sc2c1	i	i	i	10µM	i
Oc1c(N=Nc2ccccn2)ccc2ccccc12	?	13µM	?	?	1.16µM
O=C(O)c1cccs1	i	nt	nt	nt	i
CC(C)CCNC(=S)Nc1ccc(Br)cc1	18µM	?	i	?	?
O=C(c1ccc(Cl)c(S(=O)(=O)N2CCOCC2)c1)N1CCN(Cc2ccccc2)CC1	?	i	i	i	i
CCc1ccc(NC(=O)C(C)OC(=O)c2cc(=O)[nH]c3ccc(S(=O)(=O)Nc4ccc(F)cc4)cc23)cc1 (configuration not stated)	?	21µM	i	?	i
O=C(O)c1ccccc1NS(=O)(=O)c1cccc2cccnc12	i	i	i	i	i
O=C(Cc1ccc(F)cc1)Nc1nc(-c2ccc(F)cc2)cs1	i	i	i	i	i
COc1cc2[nH]c(=O)n(CCCCCC(=O)N3CC=C(c4ccccc4)CC3)c(=O)c2cc1OC	?	?	i	8.2µM	?
S=C(Nc1ccc(Cl)cc1Cl)Nn1cnnc1	i	?	i	i	i
Cc1cccc2cc3c(N)c(C#N)sc3nc12	1.5µM	?	?	i	?
CC(C)c1ccc(CN(Cc2ccco2)c2cnc(S(C)(=O)=O)nc2C(=O)Nc2ccc(F)cc2)cc1	i	nt	nt	nt	i
COc1ccc(-c2cc(C(=O)N3CCN(c4ccccc4)CC3)no2)cc1	21µM!	?	i	?	?
COc1ccc(C(C)=O)cc1Cn1c(C)c(C(=O)NCc2cccc(C(F)(F)F)c2)sc1=O	18.4µM	nt	nt	nt	?
O=C1c2cccc3cccc(c23)C(=O)N1CC1CCN(S(=O)(=O)c2ccc(F)cc2)CC1	9.2µM	i	i	20.6µM	i
CCOc1cccc2cc(-c3nnc(NCc4ccco4)s3)c(=O)oc12	i	21µM	?	i	i
Cc1ccc(C)c(S(=O)(=O)N2CCCC2CNC(=O)C(=O)NCc2ccccc2C)c1 (configuration not stated)	i	i	3.7µM	15µM	i
CC(C)NC(=O)C1(C)CCCN1Cc1csc2ccccc12 (configuration not stated)	i	nt	nt	nt	i
CC1(C(=O)NC2CCCC2)CCC(=O)N1C1CCN(Cc2ccccc2)CC1 (configuration not stated)	i	nt	nt	nt	i
Nc1c(C(=O)NCC2CCCO2)c2nc3ccccc3nc2n1/N=C/c1ccncc1 (configuration not stated)	i	i	i	nt	i
SMILES	KB-V1 cytotox	MCF10A rereplic	SW480 rereplic	ELG1 repair inh	KB-3-1 tox
C[C@@H]1CC[C@]2(O[C@H](CCO)C[C@H](O)[C@H]2O)O1	i	i	i	nt	i
Nc1nc(SCc2ccccc2)cc(SCc2ccccc2)n1	i	8.2µM	i	nt	i
CSCCC(NS(=O)(=O)c1ccc2c(c1)oc(=O)n2C)C(=O)NCc1ccc(F)cc1 (configuration not stated)	i	nt	nt	nt	i
CCOC(=O)c1c(C)[nH]c(C(=O)COC(=O)c2cnccn2)c1C	i	?	i	i	i
Cc1cc(NC(=O)CSc2nc(C(C)C)nc3c2c(=O)n(C)c(=O)n3C)no1	?	i	i	i	i
Fc1ccc(F)c(C2=NNC(=Nc3ccccc3F)SC2)c1	?	20.6µM	?	?	?
CCOc1cc(S(=O)(=O)NCCc2c(C)[nH]c3ccc(C)cc23)ccc1Br	i	nt	nt	nt	i
COc1ccc(Cl)cc1S(=O)(=O)N1CCC(C(=O)NC2CCCC2)CC1	i	i	?	i	i
COc1cccc(-c2noc(C3CC(=O)N(c4ccc(F)cc4)C3)n2)c1OC (configuration not stated)	i	nt	nt	nt	i
O=C1c2ccccc2C(=O)N1CCCCc1cn(C[C@H]2CC[C@H](Cn3cc(CCCCN4C(=O)c5ccccc5C4=O)nn3)O2)nn1	?	i	i	8.2µM	i
O=C(Nc1ccnn1C1CCN(Cc2cc(Cl)ccc2O)CC1)c1cccnc1	i	i	i	i	i
Cc1ccc(Oc2cc(NC(=O)CCCn3nc([N+](=O)[O-])cc3C)cc([N+](=O)[O-])c2)cc1	5.2µM	i	i	?	i
COc1cc(N=Nc2ccc3ccccc3c2)ccc1O	i	?	i	?	i
O=C(O)c1cc(NC2(c3ccccc3)C(=O)c3ccccc3C2=O)ccc1Cl	?	nt	nt	nt	i
CC1CCN(CC(CS(=O)(=O)c2ccc([N+](=O)[O-])cc2)N2CCC(C)CC2)CC1 (configuration not stated)	?	1.8µM	2.9µM	?	5.2µM
CCn1cc(C(=O)N2CCN(c3cccc(C(F)(F)F)c3)CC2)c2cc(OC)c(OC)cc2c1=O	i	nt	nt	nt	i
O=C1c2[nH]nc(-c3ccccc3)c2C(c2ccccc2)N1c1cccc(C(F)(F)F)c1 (configuration not stated)	16µM	nt	nt	nt	?
Cc1ccc(C(=O)N2CCCC(c3ccc(Cl)cc3)=N2)cc1	i	18.4µM	?	i	i
CCC(Cn1nnc2ccccc2c1=O)NC(=O)Nc1cc(Cl)ccc1OC (configuration not stated)	i	nt	nt	nt	i
CCOC(=O)c1sc2ncn(CC(=O)Nc3ccc(OCC)cc3)c(=O)c2c1C	i	nt	nt	nt	i
Cc1cc(O)c(N=Cc2cc3c(cc2[N+](=O)[O-])OCO3)cc1C	i	16µM	?	nt	i
COc1ccc(C2c3c(ncn(CCCN4CCOCC4)c3=N)Oc3ccc4ccccc4c32)cc1OC (configuration not stated)	i	i	18µM	?	i
COc1ccc(C)cc1NC(=O)CSc1nnc(COc2ccc(C)cc2)n1Cc1ccco1	9.2µM	i	?	?	i
O=C(c1ccc(CS(=O)c2ccccc2Cl)o1)N1CCN(c2ccccn2)CC1 (configuration not stated)	?	i	i	?	7.31µM
